Data published in the supplement of paper PMC7261846.
± gives the uncertainty stated by the source.

System: Candida albicans SNY425 biofilm
Test: biofilm OD600 with compound plus antifungal (OD600 (absorbance)); higher = more biofilm remaining
[1] = assay detail: disruption of 24-h mature biofilm (compound + antifungal for a second 24 h)
[2] = assay detail: sustained inhibition (compound + antifungal during 90-min adherence and 24-h growth)

SMILES	biofilm OD600 [1]	biofilm OD600 [2]
CC(C)C[C@H](NC(=O)N[C@H](C(=O)N[C@@H](CCC(N)=O)C(=O)N[C@@H](C)C=O)[C@@H]1CCNC(=N)N1)C(=O)O [Elastatinal] + CC[C@H](C)C[C@H](C)CCCCCCCCC(=O)N[C@H]1C[C@@H](O)[C@@H](NCCN)NC(=O)[C@@H]2[C@@H](O)CCN2C(=O)[C@H]([C@H](O)CCN)NC(=O)[C@H]([C@H](O)[C@@H](O)c2ccc(O)cc2)NC(=O)[C@@H]2C[C@@H](O)CN2C(=O)[C@H]([C@@H](C)O)NC1=O [caspofungin] (first compound 12.5 µM)	0.263 ± 0.0069	0.189 ± 0.011
COC(=O)C[C@H](NC(=O)[C@H](C)NC(=O)[C@@H](NC(=O)OCc1ccccc1)C(C)C)C(=O)CF + CC[C@H](C)C[C@H](C)CCCCCCCCC(=O)N[C@H]1C[C@@H](O)[C@@H](NCCN)NC(=O)[C@@H]2[C@@H](O)CCN2C(=O)[C@H]([C@H](O)CCN)NC(=O)[C@H]([C@H](O)[C@@H](O)c2ccc(O)cc2)NC(=O)[C@@H]2C[C@@H](O)CN2C(=O)[C@H]([C@@H](C)O)NC1=O [caspofungin] (first compound 12.5 µM)	0.296 ± 0.011	0.177 ± 0.0034
CCCCCCCCCC(=O)N[C@@H](CCCN=C(N)N)C(=O)N[C@H](C(=O)N[C@@H](CCCCN)C(=O)N[C@@H](CCCN=C(N)N)C(=O)CCl)C(C)C + OC(Cn1cncn1)(Cn1cncn1)c1ccc(F)cc1F [fluconazole] (first compound 4 µM)	0.267 ± 0.0072	0.108 ± 0.005
NC(=O)c1cccc(-c2cccc(OC(=O)NC3CCCCC3)c2)c1 + CC[C@H](C)C[C@H](C)CCCCCCCCC(=O)N[C@H]1C[C@@H](O)[C@@H](NCCN)NC(=O)[C@@H]2[C@@H](O)CCN2C(=O)[C@H]([C@H](O)CCN)NC(=O)[C@H]([C@H](O)[C@@H](O)c2ccc(O)cc2)NC(=O)[C@@H]2C[C@@H](O)CN2C(=O)[C@H]([C@@H](C)O)NC1=O [caspofungin] (first compound 12.5 µM)	0.283 ± 0.011	0.171 ± 0.0069
N[C@H](C(=O)O)[C@@H]1CC(Cl)=NO1 [Acivicin] + CC[C@H](C)C[C@H](C)CCCCCCCCC(=O)N[C@H]1C[C@@H](O)[C@@H](NCCN)NC(=O)[C@@H]2[C@@H](O)CCN2C(=O)[C@H]([C@H](O)CCN)NC(=O)[C@H]([C@H](O)[C@@H](O)c2ccc(O)cc2)NC(=O)[C@@H]2C[C@@H](O)CN2C(=O)[C@H]([C@@H](C)O)NC1=O [caspofungin] (first compound 4 µM)	0.296 ± 0.012	0.163 ± 0.0049
C[C@H](NC(=O)[C@@H]1CCCN1C(=O)[C@@H]1CCCN1C(=O)[C@@H](O)[C@H](N)Cc1ccccc1)C(N)=O [Apstatin] + C[C@@H]1[C@H](O)[C@@H](C)/C=C/C=C/C=C/C=C/C=C/C=C/C=C/[C@H](O[C@@H]2O[C@H](C)[C@@H](O)[C@H](N)[C@@H]2O)C[C@@H]2O[C@](O)(C[C@@H](O)C[C@@H](O)[C@H](O)CC[C@@H](O)C[C@@H](O)CC(=O)O[C@H]1C)C[C@H](O)[C@H]2C(=O)O [amphotericin B] (first compound 12.5 µM)	0.294 ± 0.0093	0.193 ± 0.0078
O=C(NCCCCN1CCOCC1)c1cc2ccccc2o1 + CC[C@H](C)C[C@H](C)CCCCCCCCC(=O)N[C@H]1C[C@@H](O)[C@@H](NCCN)NC(=O)[C@@H]2[C@@H](O)CCN2C(=O)[C@H]([C@H](O)CCN)NC(=O)[C@H]([C@H](O)[C@@H](O)c2ccc(O)cc2)NC(=O)[C@@H]2C[C@@H](O)CN2C(=O)[C@H]([C@@H](C)O)NC1=O [caspofungin] (first compound 12.5 µM)	0.251 ± 0.014	0.202 ± 0.01
Cc1c(O)cccc1C(=O)N[C@@H](CSc1ccccc1)[C@H](O)CN1C[C@H]2CCCC[C@H]2C[C@H]1C(=O)NC(C)(C)C [nelfinavir] + CC[C@H](C)C[C@H](C)CCCCCCCCC(=O)N[C@H]1C[C@@H](O)[C@@H](NCCN)NC(=O)[C@@H]2[C@@H](O)CCN2C(=O)[C@H]([C@H](O)CCN)NC(=O)[C@H]([C@H](O)[C@@H](O)c2ccc(O)cc2)NC(=O)[C@@H]2C[C@@H](O)CN2C(=O)[C@H]([C@@H](C)O)NC1=O [caspofungin] (first compound 12.5 µM)	0.17 ± 0.0053	0.127 ± 0.019
